AmpC inh no detg: blocks E. coli AmpC beta-lactamase in detergent-free assay; P00811; AmpC nitrocefin hydrolysis, absorbance 480 nm, 0.0001% Triton; Potency, µM (highest dose often 57.1 µM), hits mostly inhibitors; hit rate 0.52% among 330,000; AID 485341; note: nearly all actives have a fitted effect of over 20% in size
Target sequence (P00811 whole entry, looked up): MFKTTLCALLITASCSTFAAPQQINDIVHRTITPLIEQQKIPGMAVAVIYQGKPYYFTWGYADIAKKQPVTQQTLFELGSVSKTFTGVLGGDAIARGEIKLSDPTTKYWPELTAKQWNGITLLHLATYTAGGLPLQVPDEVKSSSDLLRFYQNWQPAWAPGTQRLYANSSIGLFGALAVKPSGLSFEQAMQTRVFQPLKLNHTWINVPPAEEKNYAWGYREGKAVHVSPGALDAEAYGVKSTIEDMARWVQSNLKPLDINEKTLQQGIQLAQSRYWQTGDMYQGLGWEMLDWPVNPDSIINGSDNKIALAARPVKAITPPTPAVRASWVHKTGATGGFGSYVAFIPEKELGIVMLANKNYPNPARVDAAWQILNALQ
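AmpC (5.3 nM in the dispensed reagent) in 20 mM phosphate pH 7.0 with 0.01% (detergent screen) or 0.0001% Triton X-100 was preincubated with compounds for 15 min at room temperature. Nitrocefin was then added from an 800 uM solution, and hydrolysis was followed at 480 nm.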
NS1 inh: inhibitors of influenza NS1 protein function | Potency, µM (doses to about 46.1 µM) | hit rate 0.4% among 270,000; calls by dose curve; note: actives are rising curves; nearly all actives have a fitted effect of over 50% in size
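Growth recovery, yeast-based: influenza A NS1 expressed in S. cerevisiae causes slow growth, and suppressors are detected by OD600. The parent strain without NS1 is used as positive control.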
AmpC inh detg: blocks E. coli AmpC beta-lactamase in detergent assay. P00811. AmpC hydrolysis of nitrocefin, absorbance 480 nm, 0.01% Triton. Potency, µM (doses to about 114 µM), usual class: inhibitors. hit rate 0.041% among 370,000; note: nearly all actives have a fitted effect of over 25% in size
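20 mM phosphate pH 7.0 + 0.01% (detergent screen) or 0.0001% Triton X-100; 5.3 nM AmpC reagent; cpd preinc 15 min RT; nitrocefin (800 uM stock) to start; A480 q20 s × 4 min; Activity was normalised to no-enzyme and no-compound control wells.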
Shiga inhibitor: Shiga toxin inhibition | Vero cells, Shiga toxin protein synthesis inhibition reporter | inhibition, % at 38.7 µM | hit rate 9.2% among 290,000 | AID 2315; in the data active = inhibition mostly above about 28%, no sharp cut-off; inactive = mostly below about 43%
CHX counter: counter-screen hit for Shiga toxin inhibitors, cycloheximide; cell reporter, cycloheximide protein synthesis inhibition counterscreen; max response, %; hit rate 12% among 300,000; in the data active = max response mostly above about 13%, no sharp cut-off; inactive = mostly below about 14%; note: read at 38.3 µM for the half of the compounds with a filed dose
Numbers stand for hits; – = inactive; ? = inconclusive; · = no result shown; [ ] = remark or other dose. This is one part of a sample in which hits are shown more often than they occur. Unless noted, calls come from the whole dose curve; as a rule, active = well fitted curve in the direction sought with a large enough effect; inconclusive = small, poorly fitted or top-dose-only effect, or another doubt; inactive = no such curve, though single readings can be large; an effect the other way counts as inactive or inconclusive.

SMILES	AmpC inh no detg	NS1 inh	AmpC inh detg	Shiga inhibitor	CHX counter
COc1ccc2nc(SCC(=O)NC(C)c3ccccc3)[nH]c2c1 (stereo not drawn)	–	·	–	·	·
CCCCC(=O)Nc1cnc(NC(=O)c2ccco2)cc1C	–	–	–	63.7	20.7
CCCCCCC(=O)c1c(C)[nH]c(C(=O)OCC)c1C	–	–	–	81	30
Cc1ccc(C(=O)NCCc2ccc(F)cc2)s1	–	·	–	58	59
O=C(Cn1cc(C(F)(F)F)cc(Cl)c1=O)NCc1ccc(F)cc1	–	–	–	87	–
Cc1ccc(C(=O)OCc2cc(=O)n3c(C)csc3n2)s1	–	·	–	·	·
O=[N+]([O-])c1ccccc1/C=N\N1CCN(c2ccccc2)CC1	–	–	–	61	36
CCn1c(CNC(=O)c2cccnc2)cc2ccccc21	–	?	–	–	–
CC(C)(C)Nc1ncnc2c1cnn2-c1ccccc1	–	–	–	95.6	56.8
Cc1cc(C)n2nc(SCC3COc4ccccc4O3)nc2n1 (stereo not drawn)	–	?	–	89	51
CCCCOc1ccc(NC(=O)c2cnc(C)cn2)cc1	–	–	–	–	13
Cn1cccc1C(=O)Nc1nc(-c2ccccn2)cs1	–	–	–	83	51
CN(CC(=O)Nc1ccc(Cl)cc1)CC(=O)Nc1cc(Cl)ccc1C#N	–	–	–	–	–
O=C(N/N=C/c1cccnc1)c1ccccc1Br	–	–	–	–	–
Cc1[nH]c2ccccc2c1C(=O)C(=O)NC1CC(=O)N(c2cccc(F)c2)C1 (stereo not drawn)	·	·	–	·	·
O=C(Nc1ccc(N2CCN(C(=O)c3ccco3)CC2)cc1)c1ccc(F)cc1	–	–	–	–	–
N#C/C(=N\Nc1ccc(F)cc1)C(=O)C1CC1	–	–	–	–	–
O=C(Nc1cccnc1)c1ccc2ccccc2c1O	–	–	–	39	33
CCOC(=O)N/N=C/c1ccc(OC)c(O)c1	–	·	–	69	33
COCCCNC(=O)Cn1cc(/C=C(\C#N)C(=O)NC2CC2)c2ccccc21	–	–	–	–	–
CC(=O)c1ccc(OCCCC(=O)Nc2ccc3c(c2)OCCO3)cc1	–	·	–	·	·
Cc1cc(C=C2C(=O)N(C)C(=S)N(C)C2=O)c(C)n1C1CCCCC1	–	–	–	–	–
CCC(C(=O)O/N=C(\N)c1cccc(C)c1)c1ccccc1 (stereo not drawn)	–	–	?	–	23.8
O=C(N/N=C/c1cccc2ccccc12)c1ccc(CN2CCOCC2)cc1	–	–	–	–	–
CC1(c2ccc3c(c2)OCCO3)NC(=O)N(CC(=O)Nc2ccccc2SCC#N)C1=O (stereo not drawn)	–	·	–	·	·
SMILES	AmpC inh no detg	NS1 inh	AmpC inh detg	Shiga inhibitor	CHX counter
O=CN1CCN(C(=S)Nc2ccc(OC(F)F)cc2)CC1	–	–	–	–	–
O=c1c2ccccc2nc(/C=C/c2ccc3c(c2)OCO3)n1-c1ccccc1	–	–	?	–	–
O=C(CCCN1C(=O)/C(=C/c2ccccc2)SC1=S)Nc1cccc(O)c1	–	·	–	21	–
Cc1cc2n(n1)SC(Nc1ccc(F)cc1)N2 (stereo not drawn)	–	–	–	41.0	12.8
c1ccc(CN=C2NN=C(c3cc4ccccc4o3)CS2)cc1	–	–	–	44	26
COc1ccc(N2CCN(C3CCCN(C(=O)CN4CCCC4=O)C3)CC2)cc1 (stereo not drawn)	–	–	–	–	–
CCCn1nnc(NC(=O)Cc2ccccc2)n1	–	–	?	–	–
CNC(=O)c1ccc(CSc2nc3cccnc3n2Cc2cccc(F)c2)cc1	·	·	–	·	·
CC1CCN(CCC(=O)Nc2ccc(F)c(F)c2)CC1	–	–	–	–	–
O=C(COC(=O)c1cccs1)NC12CC3CC(CC(C3)C1)C2	–	·	–	–	29
CCOc1nc(-c2ccccc2)ccc1-c1noc(-c2cccs2)n1	–	–	–	–	–
CCc1ccc(NC(=O)c2cnn(-c3ccccc3)c2-n2cccc2)cc1	·	·	–	·	·
CC(C)c1cc(C(=O)Nc2sc3c(c2C#N)CCC3)no1	–	–	–	–	–
O=C(Nc1ccccc1)N1CCCc2ccccc21	–	–	?	26.5	–
Cc1cccc(NC(=O)Nc2cccc(F)c2)n1	–	–	–	79	52
COc1cc(/C=N/NC2=NS(=O)(=O)c3ccccc32)ccc1OC(C)=O	–	–	–	–	–
CCc1ccc(C(=O)CSc2n[nH]c(C)n2)cc1	–	–	?	111	44
CC1(C)CC(=O)C2=C(C1)OC(N)=C(C#N)C2c1cn(-c2ccccc2)nc1-c1ccccc1 (stereo not drawn)	–	–	?	–	18
OCC1CCCN(C(=S)Nc2ccc(OC(F)F)cc2)C1 (stereo not drawn)	–	–	–	63.3	26.2
